B1: il2ra_site1_1z92_sap_8_mot_a31c9f16200a66e5ad31ddff700483a3_0001_1_000000069_0001_19_32_H_._HHH_b1_08052_0001_0000300018_0000001_0_0001_af2pred_0001_af2pred (protein)
chain: SSSSEESLRRLAERLVEDAAKLADLSEEQKEELEELAEELIKRGVDPHEIAKELERLADELSSSS
B2: il2ra_site2_3nfp_normal_mot_HHH_b2_00429_000000100_0001_21_37_H_._HHH_b2_03374_0001_0000300044_0000001_0_af2pred_0001_1_af2pred_swapped (protein)
chain: SSSSNHEEFALRAALISLKLAVEAGNEELVRRLYEDAERAAKNANDPEVLEELERVFEEFHSSSS
B3: il2ra_site2_2erj_sap_17_mot_HHH_b2_05720_000000165_0001_1_18_H_._HHH_b2_07625_af2_0001_0000700024_0000001_0_0001 (protein)
chain: SSSSSDEEEREAERITEEIEERIDDPEERLREFFRVAVELLREGDPRTAHILLRLAQEGSSSSSS
B4: il2ra_site2_2erj_sap_24_mot_4428453eb85d3cbdb794fa6b82d21c19_0001_000000044_0001_14_30_H_._HHH_b2_00328_0001_0000300019_0000001_0_0001 (protein)
chain: SSSSDELHRLYELANEILHALSRGDEELVEELLEELEKLAEEADSRVAKENVEALRKHLDSSSSS
B5: il2ra_site1_2b5i_normal_mot_f5ff40796168375b462bec8614a1db4a_0001_1_000000138_0001_53_65_H_._HHH_b1_04161_0001_0000400021_0000001_0_af2pred_dldesign_0_af2pred (protein)
chain: SSSSSLRELVEEIIAEVKRLVAEGKLEEARKLAILALRLARKAEDPELVARVEALLETLESSSSS
B6: il2ra_site2_3nfp_normal_mot_HHH_b2_06150_000000217_0001_39_53_H_._HHH_b2_05434_af2_0001_0000100005_0000001_0 (protein)
chain: SSSSDEEEVEKLLKKAEELRERGNPEEARKLLREATQIAYERRDSELFFLVAEVLFEVLLSSSSS
B7: il2ra_site1_1z92_normal_mot_HHH_b2_00827_000000099_0001_20_37_H_._HHH_eva_0327_af2_0001_0000100007_0000001_0 (protein)
chain: SSEEELEELVEKIREVAEEKGDERLRRALERARFVLRELELGANSERAREIAEEAIKALYKTVVS
B8: il2ra_site1_3nfp_normal_mot_HHH_b1_04049_af2_000000244_0001_42_55_H_._HHH_b1_01786_0001_0000400012_0000001_0_af2pred_0001_af2pred (protein)
chain: SSSSDDKKRIQKLLREIMRLSKEGDEEEAEKLLEEVEELAREAGDPVAELLVELLKKILNSSSSS
B9: il2ra_site1_1z92_normal_mot_1581cc1c700002558836ca695aafbf97_0001_1_af2_000000099_0001_17_32_H_._HHH_b2_05050_0001_0000200017_0000001_0_af2pred_0001_af2pred (protein)
chain: SSSSDEEVERLVEELVEEFNLSEEEEKELRRIARSAEELGADPELVKKALEHFVEFLKRKGSSSS
B10: il2ra_site1_1z92_normal_mot_HHH_b1_04604_af2_000000029_0001_42_56_H_._HHH_b2_03915_0001_0000100005_0000001_0_af2pred_0001_af2pred (protein)
chain: SSSSDAELAAEADELLAEGNPEKVEEVLEEIRRAAEERDSRRLKEILENLEEELRELEEESSSSS
B11: il2ra_site1_2b5i_sap_12_mot_HHH_b2_04463_af2_000000056_0001_43_55_H_._HHH_b2_02114_af2_0001_0000100003_0000001_1_0001 (protein)
chain: SSSSNEAAREARELMEKLDEAFRRGDEELLEELLEEIEEFLKEQDDKFLRLAMEQVREELSSSSS
B12: il2ra_site2_3nfp_normal_mot_HHH_b1_03557_000000106_0001_41_55_H_._HHH_b2_00561_0001_0000400025_0000001_0_af2pred_0001_1_af2pred_swapped (protein)
chain: SSSSSDEEREEVEELLEEAEHIEDEREVFIVLVEAFFLALELRDPELERLVREFLKEFRSSSSSS
B13: il2ra_site1_1z92_normal_mot_HHH_b1_03515_000000289_0001_1_19_H_._HHH_b1_01554_af2_0001_0000200013_0000001_0 (protein)
chain: SSSSSSEHAARAIVKVLVRVARLSEEQEKELQELAEELVKRGYSLLEIIKILDRVAVELSSSSSS
B14: il2ra_site2_2erj_sap_27_mot_HHH_b1_06697_000000025_0001_41_54_H_._HHH_b2_06097_0001_0000200013_0000001_0_0001 (protein)
chain: SSSSDKLRELYKLAVELMRLVAEGDEERFEEVAEEVRKLVEELDSRTAREILEALERKIKSSSSS
B15: il2ra_site2_3nfp_sap_22_mot_ems_3hM_1278_af2_000000151_0001_43_60_H_._HHH_b2_04893_0001_0000100005_0000001_0_0001 (protein)
chain: SSSSSEELEELIEQARELLEEGDKYEAAQVVLRASRLALELNDPEAARRILELFEEIQRTSSSSS
B16: il2ra_site2_3nfp_sap_18_mot_7f6a3539c8daa08639e4cdbcc6f77908_0001_af2_000000032_0001_16_31_H_._HHH_b1_04314_af2_0001_0000300027_0000001_0_0001 (protein)
chain: SSSSDKSEEYLRIALELLEEAIKAGDEEAARSHLEVAKAAAESHNDEEVEERLEELEELLSSSSS
B17: il2ra_site2_2erj_sap_12_mot_HHH_b1_05666_000000037_0001_42_55_H_._HHH_b2_06677_0001_0000400020_0000001_0_0001 (protein)
chain: SSSSDERLHELYKLANELLRLEFEGDEERIEELLQRVRELAEELKSDAARELVERVEKKLSSSSS
B18: il2ra_site1_1z92_normal_mot_HHH_b2_05027_000000150_0001_42_56_H_._HHH_b2_03014_0001_0000400026_0000001_0 (protein)
chain: SSSSSSSEEWLEELVELVIKRSDDPEEQEELRRLLEELREEGDPELWLELAQLLIEIASSSSSSS

A selection follows. How many sequences the whole screen found active is unknown. A number with no mark means an inactive call.

The target in the assay is il2ra, P01589. The experiment in a line: yeast display titration.
Chain of il2ra, P01589 (P01589 whole entry): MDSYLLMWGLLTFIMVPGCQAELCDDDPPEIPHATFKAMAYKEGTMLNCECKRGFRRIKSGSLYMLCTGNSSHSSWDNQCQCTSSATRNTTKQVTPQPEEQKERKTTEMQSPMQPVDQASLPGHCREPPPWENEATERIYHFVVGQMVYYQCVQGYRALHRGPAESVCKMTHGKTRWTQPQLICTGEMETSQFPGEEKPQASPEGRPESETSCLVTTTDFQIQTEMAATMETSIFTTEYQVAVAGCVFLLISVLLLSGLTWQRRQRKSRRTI
Take B1: the “apparent Kd” value was “no binding seen”.

Turning to B2, the “apparent Kd” value was “no binding seen”.

In the case of B3, the “apparent Kd” value was “no binding seen”.

B4: the “apparent Kd” value is “no binding seen”.

With B5, the “apparent Kd” value was “no binding seen”.

As for B6, the “apparent Kd” value was “no binding seen”.

With B7, the “apparent Kd” value is “no binding seen”.

As to B8, the “apparent Kd” value was “no binding seen”.

For B9, the “apparent Kd” value is “no binding seen”.

On to B10, for which the “apparent Kd” value is “no binding seen”.

As for B11, the “apparent Kd” value is “no binding seen”.

Regarding B12, the “apparent Kd” value was “no binding seen”.

For B13, the “apparent Kd” value is “no binding seen”.

With B14, the “apparent Kd” value was “no binding seen”.

As to B15, the “apparent Kd” value was “no binding seen”.

For the molecule B16, the “apparent Kd” value was “no binding seen”.

As to B17, the “apparent Kd” value was “no binding seen”.

On to B18, for which the “apparent Kd” value is “no binding seen”.

The record behind these values is PMC10163288.
